According to PubChem BioAssay:
Calls of active or inactive are those of the source.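 Rule for the calls, unless noted: active = compound raises insulin release from rat beta cells at 5 mM glucose, no numeric limit stated; inactive = the rest.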

Columns and labels:
[1] = stimulators of nuclear beta-catenin in C2C12, primary screen, imaging, WNT3A-conditioned medium, mouse C2C12, NPC library (AID 1117326; in the data active = nuclear beta-catenin stimulation mostly above about 4.2%, no sharp cut-off; inactive = mostly below about 10%; note: reference of the scale not given here); conditions: stronger effect = higher value
[2] = stimulators of insulin release from INS-1E, primary screen, cell-based, 5 mM glucose, NPC library (AID 1117329); conditions: rat INS-1E insulin secretion, at 10 µM, stronger effect = higher value; note: reference of the scale not given here
[3] = growth inhibition of GSK3B-pretreated HCT116 cells – cell-based, CellTiter-Glo, 0.2 to 20 µM (AID 1117336;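 active = compounds lowering colon cancer cell viability after pretreatment blocking the GSK3B kinase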); conditions: HCT116 viability after GSK3B inhibitor, at 20 µM, stronger effect = higher value
[4] = inhibition of endothelial tube formation, primary screen, imaging, VEGF stimulated, CD31 staining, tube area, NPC library (AID 1117340;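 active = compound that reduces growth-factor-driven endothelial tube area in a mixed cell culture, no cutoff stated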); conditions: VEGF-stimulated ADSC/ECFC co-culture, at 10 µM, stronger effect = higher value
[5] = glucagon-like peptide 1 release enhancers, primary assay, NCI-H716 cell line, NPC library (AID 1117341;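 active = compound raises GLP1 secretion from the human gut endocrine cells, with no numeric limit stated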; note: reference of the scale not given here); conditions: NCI-H716 cells, at 10 µM, stronger effect = higher value
[6] = HCT116 colon cancer cell growth inhibition, primary screen, CellTiter-Glo luminescence, NPC library (AID 1117342;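 active = compounds that lower survival of HCT116 colon cancer cells in the luminescence readout, no numeric limit stated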); conditions: at 20 µM (top of the series)
[7] = CellTiter-Glo luminescent readout of SW480 viability loss, NPC library primary (AID 1117343;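 active = compounds that lower viability of the colon cancer cells in the luminescence readout, with no numeric limit stated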); conditions: CellTiter-Glo luminescence; at 20 µM (top of the series)
[8] = decreased DLD-1 cellular survival, CellTiter-Glo luminescent readout, NPC compound collection, primary HTS (AID 1117346;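 active = compounds that lower survival of DLD-1 colon cancer cells in the luminescence readout, no cutoff given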); conditions: DLD-1 viability, CellTiter-Glo luminescence; at 20 µM (top of the series)

Cc1ccc(C(C)C)c(O)c1
inactive: nuclear beta-catenin stimulation ([1]; at 10 µM) 0.6% | insulin secretion stimulation [2] -3.2% | viability decrease [3] -0.65% | tube area decrease [4] 15.5% | GLP1 secretion stimulation [5] -0.9% | inhibition of viability [6] -2.9% | viability decrease (inhibition) [8] 1.9%
active: viability decrease (inhibition) [7] 74.8%
0.8%: nuclear beta-catenin stimulation ([1]; stimulation, at 2 µM)

CCCC(=O)OC[C@@H](OC(=O)CCC)[C@@H](OC(=O)CCC)[C@H](Cn1c2nc(=O)[nH]c(=O)c-2nc2cc(C)c(C)cc21)OC(=O)CCC
2.2%: nuclear beta-catenin stimulation ([1]; stimulation, at 2 µM)
inactive: nuclear beta-catenin stimulation ([1]; at 10 µM) -0.4% | insulin secretion stimulation [2] 1.9% | viability decrease [3] 39.1% | tube area decrease [4] 14.1% | GLP1 secretion stimulation [5] 2.6% | inhibition of viability [6] 11.7% | viability decrease (inhibition) [7] 25.5% | viability decrease (inhibition) [8] 24.5%

CCOc1ncc(F)c(=O)[nH]1
inactive: nuclear beta-catenin stimulation ([1]; at 10 µM) -1% | insulin secretion stimulation [2] 2.9% | viability decrease [3] 0.7% | tube area decrease [4] 0.1% | GLP1 secretion stimulation [5] 2.1% | inhibition of viability [6] 2.4% | viability decrease (inhibition) [7] 3% | viability decrease (inhibition) [8] -4.2%
-1.1%: nuclear beta-catenin stimulation ([1]; stimulation, at 2 µM)

Cc1cccc(C)c1OCC(=O)N[C@@H](Cc1ccccc1)[C@@H](O)C[C@H](Cc1ccccc1)NC(=O)[C@H](C(C)C)N1CCCNC1=O
-0.1%: nuclear beta-catenin stimulation ([1]; stimulation, at 2 µM)
inactive: nuclear beta-catenin stimulation ([1]; at 10 µM) 2% | insulin secretion stimulation [2] 2.4% | tube area decrease [4] 2% | GLP1 secretion stimulation [5] 1.5% | inhibition of viability [6] 43.5%
active: viability decrease [3] 67.4% | viability decrease (inhibition) [7] 80.2% | viability decrease (inhibition) [8] 73.5%

C[C@@H](O)[C@H]1C(=O)N2C(C(=O)O)=C([C@H]3CCCO3)S[C@H]12
0.5%: nuclear beta-catenin stimulation ([1]; stimulation, at 2 µM)
inactive: nuclear beta-catenin stimulation ([1]; at 10 µM) 0.5% | insulin secretion stimulation [2] -1.8% | viability decrease [3] 13.8% | tube area decrease [4] -11.6% | GLP1 secretion stimulation [5] 1.1% | inhibition of viability [6] 3.4% | viability decrease (inhibition) [7] 34.6% | viability decrease (inhibition) [8] 11.2%

Cc1ccc2ccc(Cl)cc2n1
inactive: nuclear beta-catenin stimulation ([1]; at 10 µM) -0.9% | insulin secretion stimulation [2] 1.25% | viability decrease [3] -1.7% | tube area decrease [4] -2.2% | GLP1 secretion stimulation [5] -2.9% | inhibition of viability [6] 2.4% | viability decrease (inhibition) [7] 1.2% | viability decrease (inhibition) [8] -3.7%
-2.1%: nuclear beta-catenin stimulation ([1]; stimulation, at 2 µM)

CC(C)NCCCC1(C(N)=O)c2ccccc2-c2ccccc21
inactive: nuclear beta-catenin stimulation ([1]; at 10 µM) 3.9% | insulin secretion stimulation [2] 0.2% | viability decrease [3] -48.2% | tube area decrease [4] 24.7% | GLP1 secretion stimulation [5] -2.8% | inhibition of viability [6] -11.9% | viability decrease (inhibition) [7] 1.7% | viability decrease (inhibition) [8] -17%
0.2%: nuclear beta-catenin stimulation ([1]; stimulation, at 2 µM)

NCc1ccccc1Sc1ccccc1CO
inactive: nuclear beta-catenin stimulation ([1]; at 10 µM) 0.6% | insulin secretion stimulation [2] -0.8% | viability decrease [3] -138% | tube area decrease [4] -11.8% | GLP1 secretion stimulation [5] 3.3% | inhibition of viability [6] 6.13% | viability decrease (inhibition) [7] 29.2% | viability decrease (inhibition) [8] -10.7%
1%: nuclear beta-catenin stimulation ([1]; stimulation, at 2 µM)

c1ccc2sc(SSc3nc4ccccc4s3)nc2c1
inactive: nuclear beta-catenin stimulation ([1]; at 10 µM) 2.2% | insulin secretion stimulation [2] -0.6% | viability decrease [3] -0.8% | tube area decrease [4] -4.4% | inhibition of viability [6] -5.7% | viability decrease (inhibition) [7] -1% | viability decrease (inhibition) [8] -20.5%
active: GLP1 secretion stimulation [5] 22.3%
0.3%: nuclear beta-catenin stimulation ([1]; stimulation, at 2 µM)

CCCCCCCCCCCCCCCCCCCCCC(=O)Nc1ccn([C@@H]2O[C@H](CO)[C@@H](O)[C@H]2O)c(=O)n1
inactive: nuclear beta-catenin stimulation ([1]; at 10 µM) 4.1% | insulin secretion stimulation [2] 3.05% | viability decrease [3] 48.1% | GLP1 secretion stimulation [5] -1.6% | inhibition of viability [6] 39.5% | viability decrease (inhibition) [7] 40.5% | viability decrease (inhibition) [8] 15%
active: tube area decrease [4] 51.7%
-0.9%: nuclear beta-catenin stimulation ([1]; stimulation, at 2 µM)

COc1ccc(C(C#N)C(C)C)cc1OC (centres undefined)
0.3%: nuclear beta-catenin stimulation ([1]; stimulation, at 2 µM)
active: viability decrease (inhibition) [7] -4.7%
inactive: nuclear beta-catenin stimulation ([1]; at 10 µM) -1.8% | insulin secretion stimulation [2] 2.2% | viability decrease [3] -24.5% | tube area decrease [4] 9.3% | GLP1 secretion stimulation [5] -3.4% | inhibition of viability [6] 13.4% | viability decrease (inhibition) [8] -19.9%

C[C@H](CCC(=O)O)[C@H]1CC[C@H]2[C@H]3[C@@H](CC[C@]12C)[C@@]1(C)CC[C@@H](O)C[C@H]1C[C@@H]3O
0.2%: nuclear beta-catenin stimulation ([1]; stimulation, at 2 µM)
inactive: nuclear beta-catenin stimulation ([1]; at 10 µM) -1.6% | insulin secretion stimulation [2] 1% | viability decrease [3] -8.5% | tube area decrease [4] -26.9% | GLP1 secretion stimulation [5] -1.3% | inhibition of viability [6] 7.3% | viability decrease (inhibition) [7] 6.1% | viability decrease (inhibition) [8] -6.8%

CCOC(=O)N1CCC(Nc2ccc(Cl)cc2N)CC1
4.4%: nuclear beta-catenin stimulation ([1]; stimulation, at 2 µM)
inactive: nuclear beta-catenin stimulation ([1]; at 10 µM) 5.3% | insulin secretion stimulation [2] 0.6% | viability decrease [3] 0.9% | GLP1 secretion stimulation [5] -4.9% | inhibition of viability [6] 32.5% | viability decrease (inhibition) [7] 27.8% | viability decrease (inhibition) [8] -12.2%
active: tube area decrease [4] 41.4%

O=C(Nc1ncc([N+](=O)[O-])s1)c1cccs1
active: tube area decrease [4] 46.3% | viability decrease (inhibition) [8] 67.5%
inactive: nuclear beta-catenin stimulation ([1]; at 10 µM) -2.8% | insulin secretion stimulation [2] -0.4% | viability decrease [3] 45.8% | GLP1 secretion stimulation [5] -0.9% | inhibition of viability [6] 41.2% | viability decrease (inhibition) [7] 43.6%
-1.2%: nuclear beta-catenin stimulation ([1]; stimulation, at 2 µM)

O=C(Nc1ccc(Cl)cc1)Nc1ccc(Cl)c(Cl)c1
active: viability decrease [3] 92.2% | tube area decrease [4] 103% | inhibition of viability [6] 84.6% | viability decrease (inhibition) [7] 116% | viability decrease (inhibition) [8] 94.1%
0.3%: nuclear beta-catenin stimulation ([1]; stimulation, at 2 µM)
inactive: nuclear beta-catenin stimulation ([1]; at 10 µM) 35.1% | insulin secretion stimulation [2] -3.4% | GLP1 secretion stimulation [5] -3.2%

OC1(c2ccc(Cl)cc2)CCNCC1
-1.2%: nuclear beta-catenin stimulation ([1]; stimulation, at 2 µM)
inactive: nuclear beta-catenin stimulation ([1]; at 10 µM) -0.1% | insulin secretion stimulation [2] 6.1% | viability decrease [3] 13.1% | tube area decrease [4] 7.8% | GLP1 secretion stimulation [5] 1.3% | inhibition of viability [6] 23.2% | viability decrease (inhibition) [7] 30.5% | viability decrease (inhibition) [8] 8.8%
